The text below walks through data of PubChem BioAssay (NCATS).

Test [1] has as its target Lysosomal acid glucosylceramidase (Homo sapiens) (UniProt P04062). The experiment in a line: Glucocerebrosidase-p2 (AID 348; in the data active means potency below about 10 µM; further: potency means the concentration at half of the fitted maximal effect). The conditions noted are these: purified GBA, blue fluorogenic substrate, 40 min. In outline:
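Compounds titrated from 0.6 nM upwards against 0.2 nM enzyme in pH 5.9 citric acid/KH2PO4, taurocholate, tween-20; blue fluorogenic substrate 80 uM, 40 min room temperature, stopped and read Ex 365/Em 440 for AC50.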

Test [2] is described as follows: AP1 Signaling Pathway (AID 357).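 Further: ME-180 reporter cells stimulated with EGF at its EC50 level; on the % scale 0 is the no-effect control and ±100 the full control effect.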 The conditions noted are these: ME-180 AP-1-bla reporter, EGF-induced, beta-lactamase ratio, 5 h; at 7.69 µM (top of the series) unless noted. In outline:
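Cells are seeded overnight, exposed to compound titrations and an EC50 level of EGF for 5 hours at 37 °C, then loaded with CCF4 dye for 2.5 hours. Beta-lactamase activity under the AP-1 element is read as a blue/green ratio.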

Test [3] deals with Cytochrome P450 1A2 (Homo sapiens) (UniProt P05177). The experiment in a line: p450-cyp1a2 (AID 410; calls by dose curve; further: potency means the concentration at half of the fitted maximal effect). To be noted: recombinant CYP1A2, luciferin-ME demethylation, luminescence; series mostly up to 57 µM. The method in brief:
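Inhibition was calculated relative to 57 uM furafylline (full inhibition). The reaction used human CYP1A2 at 20nM with Luciferin-ME at its Km, 100uM, driven by an NADPH-regenerating system for 60 min at room temperature.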

Test [4] in a line: NFAT Signaling Pathway (AID 444).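 Further: carbachol stimulus at about its EC50 of 1 µM final; on the % scale 0 is the no-effect control and ±100 the full control effect.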 To be noted: Jurkat NFAT-bla M1, carbachol, beta-lactamase ratio, 5 h; at 7.69 µM (top of the series) unless noted. In outline: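 Read-out: CCF4 FRET ratio (460 nm/530 nm) after 1 h RT dye loading, used for %activity and AC50 from titration series. Cells: Jurkat NFAT-β-lactamase/M1 line, treated with compound plus 1 uM carbachol for 5 h, 37 °C.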

The nature of test [5]: Stat Signaling Pathway (AID 446).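 Further: ME-180 cervical cancer cells given 40 pM IL-6 alongside compound; SIE-controlled beta-lactamase reporter measured as 460/530 nm FRET emission ratio; on the % scale 0 is the no-effect control and ±100 the full control effect.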 To be noted: ME-180 (cervical carcinoma) SIE beta-lactamase reporter, IL-6 stimulated, 5 h; at 7.69 µM (top of the series) unless noted. The method in brief: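 IL-6/STAT signaling read in ME-180 cells via an SIE beta-lactamase reporter. Stimulus was 40 pM IL-6 (its AC50) for 5 hrs, so both activation and inhibition register.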
In test [6] the target is Glucocorticoid receptor (Homo sapiens) (UniProt P04150). The experiment in a line: GR-GFP Redistribution (AID 450;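 active means compounds whose dose series gives a full or clear partial fitted curve of increased nuclear translocation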; further: potency means the concentration at half of the fitted maximal effect). To be noted: U2OS GR-GFP nuclear translocation, laser cytometry, 2 h.
Chain of Glucocorticoid receptor (Homo sapiens) (P04150 whole entry, looked up, the tested form may be a part): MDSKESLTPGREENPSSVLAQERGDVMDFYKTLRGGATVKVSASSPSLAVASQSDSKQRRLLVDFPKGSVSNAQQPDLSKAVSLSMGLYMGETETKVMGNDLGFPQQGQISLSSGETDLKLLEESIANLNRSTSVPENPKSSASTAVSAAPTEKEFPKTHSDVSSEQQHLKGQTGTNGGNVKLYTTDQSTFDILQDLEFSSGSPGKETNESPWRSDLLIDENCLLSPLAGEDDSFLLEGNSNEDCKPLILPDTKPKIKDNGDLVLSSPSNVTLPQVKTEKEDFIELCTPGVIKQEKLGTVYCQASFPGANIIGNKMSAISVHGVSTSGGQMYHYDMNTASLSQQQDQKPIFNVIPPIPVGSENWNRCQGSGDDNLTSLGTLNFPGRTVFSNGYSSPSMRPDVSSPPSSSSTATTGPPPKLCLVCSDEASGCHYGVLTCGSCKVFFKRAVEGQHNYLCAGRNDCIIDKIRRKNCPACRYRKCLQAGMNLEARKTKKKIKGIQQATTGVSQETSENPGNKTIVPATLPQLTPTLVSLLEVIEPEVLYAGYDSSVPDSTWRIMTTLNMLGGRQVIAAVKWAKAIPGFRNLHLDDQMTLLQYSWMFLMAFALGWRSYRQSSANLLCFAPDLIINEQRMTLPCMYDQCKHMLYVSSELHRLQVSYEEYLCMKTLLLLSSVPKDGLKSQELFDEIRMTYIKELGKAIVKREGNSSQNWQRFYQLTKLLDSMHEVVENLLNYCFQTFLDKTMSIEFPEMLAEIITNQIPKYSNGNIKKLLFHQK
For test [7] the target is unchanged. Put plainly: GR-EFC Redistribution (AID 451; calls by dose curve; further: potency means the concentration at half of the fitted maximal effect). To be noted: CHO-K1 GR-EFC translocation, beta-gal luminescence, 2 h. In outline: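 Translocation of GR-ED fusion to nuclear EA restores b-gal, read by luminescence after 1 h room-temperature detection. Engineered CHO-K1 biosensor cells, 1,000/well, exposed 2 h at 37 C to titrations up to 46 uM final.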
Test [8] concerns the target Mitogen-activated protein kinase 10 (Mus musculus) (UniProt Q61831). The experiment in a line: JNK3 AlphaScreen Assay (AID 530).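 Further: kinase came from lysate of stimulated human HepG2 cells; signal reports phosphorylation of biotinylated GST-cJun 1-79 at Ser73 with 10 µM ATP; on the % scale 0 is the no-effect control and ±100 the full control effect.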 To be noted: JNK3 lysate, c-Jun phosphorylation; series mostly up to 57.1 µM. The method in brief:
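Room-temperature AlphaScreen kinase assay; pre-activated HepG2 lysate as JNK3 source, biotin-GST-cJun(1-79) substrate, 10 uM ATP, compound 15 min preincubation.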
Background: Bead proximity is the source of the signal in Alpha formats.

The target of test [9] is 3',5'-cyclic-AMP phosphodiesterase 4B (Homo sapiens) (UniProt Q07343). Put plainly: qHTS Assay for Inhibitors of PDE-IV (AID 607; active means well fitted activation curve with a large enough effect in the main read-out, with a control signal flat, not every such curve was filed as active; further: % of control where 0% means no effect). To be noted: HEK293 ACTOne CNG channel cells, membrane potential fluorescence; series mostly up to 22.9 µM. The method in brief:
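Live HEK293 cells with a modified cyclic nucleotide-gated (CNG) channel report intracellular cAMP via membrane-potential dye fluorescence (ex 535/em 590 nm). Endogenous PDE-IV was targeted. Compounds were tested at up to 22.9 uM final; RO 20-1724 100 uM served as control.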
Background: qHTS replaces the single test concentration by a dilution series.

Test [10] in a line: qHTS Assay for Lipid Storage Modulators (AID 1519; calls by dose curve). The conditions noted are these: Drosophila S3 cells, BODIPY lipid droplet/cell ratio, laser cytometry, cells loaded with oleic acid; for activity change, negative = inhibition: at 57.5 µM (top of the series). The method in brief:
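Cells seeded at 5,000 per well were treated with compounds over a concentration series and loaded with oleic acid (400 uM, as added). Lipid droplet fluorescence (488 nm excitation, 500-530 nm channel) was read by laser-scanning cytometry and normalized to 20 uM Triacsin C.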

Test [11] has as its target Dual specificity protein kinase CLK4 (Homo sapiens) (UniProt Q9HAZ1). Put plainly: qHTS Assay for Inhibitors of CDC-like Kinase 4 (ADP-Glo Assay) (AID 1771; active means well fitted curve in the direction sought with a large enough effect; an effect the other way counts as inactive or inconclusive; further: nearly all actives have a fitted effect of over 70% in size; further: potency means the concentration at half of the fitted maximal effect). To be noted: recombinant CLK4, ADP-Glo luminescence; series mostly up to 80 µM. The method in brief: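 Kinase reaction: Clk4 at 25 nM, RS repeat peptide substrate at 100 uM, ATP at 1 uM, 1 hr, room temperature. Product ADP detected as luciferase signal via ADP-Glo.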

Test [12] concerns the target Ubiquitin carboxyl-terminal hydrolase 1 (Homo sapiens) (UniProt O94782). Put plainly: Inhibitors of USP1/UAF1: Pilot qHTS (AID 504865; active means well fitted curve in the direction sought with a large enough effect; an effect the other way counts as inactive or inconclusive;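 further: rhodamine fluorescence freed from ubiquitin-rhodamine substrate followed over time; top concentration of the series differs between compounds; on the % scale 0 is the no-effect control and ±100 the full control effect; nearly all actives have a fitted effect of over 35% in size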). To be noted: purified USP1/UAF1, Ub-rhodamine cleavage fluorescence; series mostly up to 54.9 µM. The method in brief: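 Kinetic fluorescence assay: 1nM USP1/UAF1, 15 min compound preincubation, then 150nM Ub-Rho; 480/540 nm.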
For test [13], the target named is Dual specificity protein kinase CLK4 (Homo sapiens) (UniProt Q9HAZ1). Put plainly: qHTS Assay for Inhibitors of CDC-like Kinase 4 (Kinase-Glo Assay) (AID 1770; active means well fitted curve in the direction sought with a large enough effect; an effect the other way counts as inactive or inconclusive; further: on the % scale 0 is the no-effect control and ±100 the full control effect; nearly all actives have a fitted effect of over 65% in size). To be noted: recombinant Clk4, Kinase-Glo ATP depletion luminescence; series mostly up to 66.7 µM. In outline: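 Inhibition was judged from remaining ATP, measured by Ultra-Glo luciferase bioluminescence after Clk4 (25 nM) had acted on RS peptide at 1 uM ATP for 4.5 hours, room temperature.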
Chain of Dual specificity protein kinase CLK4 (Homo sapiens) (Q9HAZ1 whole entry, looked up): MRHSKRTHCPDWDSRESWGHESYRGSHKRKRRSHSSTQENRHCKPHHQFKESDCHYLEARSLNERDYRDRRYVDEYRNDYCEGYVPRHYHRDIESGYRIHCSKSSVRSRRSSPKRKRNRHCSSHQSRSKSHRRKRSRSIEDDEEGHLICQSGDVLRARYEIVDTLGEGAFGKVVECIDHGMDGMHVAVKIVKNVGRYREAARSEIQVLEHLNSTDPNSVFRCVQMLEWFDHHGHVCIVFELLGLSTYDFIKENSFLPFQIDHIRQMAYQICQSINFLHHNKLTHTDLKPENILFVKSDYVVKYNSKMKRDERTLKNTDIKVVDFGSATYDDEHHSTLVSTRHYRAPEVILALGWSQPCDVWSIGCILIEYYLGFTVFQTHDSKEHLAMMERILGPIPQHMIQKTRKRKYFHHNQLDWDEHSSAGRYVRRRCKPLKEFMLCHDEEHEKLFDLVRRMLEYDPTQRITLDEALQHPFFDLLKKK

For test [14] the target is unchanged. The experiment in a line: qHTS Assay for Inhibitors of CDC-like Kinase 4 (ADP-FP Assay) (AID 1795; active means well fitted curve in the direction sought with a large enough effect; an effect the other way counts as inactive or inconclusive; further: on the % scale 0 is the no-effect control and ±100 the full control effect; nearly all actives have a fitted effect of over 60% in size). The conditions noted are these: Transcreener ADP fluorescence polarization; series mostly up to 50 µM. The method in brief: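 Inhibition of ADP formation by 6.25 nM Clk4 is measured using 1 uM ATP and 100 uM RS repeat peptide over one hour. Produced ADP displaces a fluorescent tracer from antibody, lowering polarization.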

The target in test [15] is Cytochrome P450 3A4 (Homo sapiens) (UniProt P08684). Put plainly: qHTS Assay for Activators of Cytochrome P450 3A4 (AID 885; active means well fitted curve in the direction sought with a large enough effect; an effect the other way counts as inactive or inconclusive; further: nearly all actives have a fitted effect of over 65% in size). To be noted: recombinant CYP3A4, Luciferin-PPXE luminescence, 60 min; series mostly up to 57.1 µM. The method in brief:
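Quantitative HTS format: compounds preincubated with 20nM human CYP3A4 and Luciferin-PPXE substrate at KM, reaction started by NADPH regeneration, stopped after 60 min, luciferase luminescence read 20 min later.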

The mark [16] stands for this setting: measured here: cell count channel max response.
Where [17] appears, read: measured here: lipid channel max response.

SMILES strings stand for the structures. Records with an inconclusive call do not appear. Activity calls are given as the source filed them. Unless noted, the call rests on the fitted dose curve; in most records, active means well fitted curve in either direction with a large enough effect (not every such curve was filed as active); inconclusive means small, poorly fitted or top-dose-only effect, or another doubt; inactive means flat fitted curve, though single readings scatter.

Chain of 3',5'-cyclic-AMP phosphodiesterase 4B (Homo sapiens) (Q07343 whole entry, looked up): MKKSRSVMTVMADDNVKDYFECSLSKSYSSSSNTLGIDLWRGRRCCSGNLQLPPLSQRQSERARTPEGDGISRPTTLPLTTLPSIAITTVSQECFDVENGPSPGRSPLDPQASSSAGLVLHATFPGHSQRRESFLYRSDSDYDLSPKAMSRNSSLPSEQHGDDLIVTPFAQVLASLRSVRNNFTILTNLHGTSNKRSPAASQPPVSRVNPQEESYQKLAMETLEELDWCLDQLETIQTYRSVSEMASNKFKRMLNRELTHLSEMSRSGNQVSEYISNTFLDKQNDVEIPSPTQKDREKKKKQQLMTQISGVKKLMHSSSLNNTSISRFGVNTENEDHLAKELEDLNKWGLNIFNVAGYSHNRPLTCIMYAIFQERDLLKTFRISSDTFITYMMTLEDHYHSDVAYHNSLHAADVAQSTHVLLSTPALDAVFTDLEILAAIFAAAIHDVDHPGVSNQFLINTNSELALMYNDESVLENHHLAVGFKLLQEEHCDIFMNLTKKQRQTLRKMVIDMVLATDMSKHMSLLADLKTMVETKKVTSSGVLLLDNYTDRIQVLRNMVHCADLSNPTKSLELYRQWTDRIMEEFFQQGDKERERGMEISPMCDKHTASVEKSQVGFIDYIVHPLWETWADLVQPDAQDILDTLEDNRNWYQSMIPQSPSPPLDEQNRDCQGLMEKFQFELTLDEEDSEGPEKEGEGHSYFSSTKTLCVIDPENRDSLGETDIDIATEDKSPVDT
Chain of Lysosomal acid glucosylceramidase (Homo sapiens) (P04062 whole entry, looked up): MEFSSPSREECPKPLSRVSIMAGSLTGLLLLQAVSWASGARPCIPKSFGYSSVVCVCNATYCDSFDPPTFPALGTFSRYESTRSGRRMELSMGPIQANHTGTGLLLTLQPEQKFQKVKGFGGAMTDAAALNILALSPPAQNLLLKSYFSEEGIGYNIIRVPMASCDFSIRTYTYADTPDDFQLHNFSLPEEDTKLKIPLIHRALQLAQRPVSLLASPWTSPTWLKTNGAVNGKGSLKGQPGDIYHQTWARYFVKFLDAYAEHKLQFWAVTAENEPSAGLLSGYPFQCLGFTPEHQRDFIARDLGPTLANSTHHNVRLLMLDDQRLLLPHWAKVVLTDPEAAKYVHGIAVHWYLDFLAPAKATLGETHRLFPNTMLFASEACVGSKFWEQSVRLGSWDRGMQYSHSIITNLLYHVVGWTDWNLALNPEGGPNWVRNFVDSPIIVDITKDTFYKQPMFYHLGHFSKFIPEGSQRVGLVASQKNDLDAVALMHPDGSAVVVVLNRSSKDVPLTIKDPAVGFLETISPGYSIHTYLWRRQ
Chain of Cytochrome P450 1A2 (Homo sapiens) (P05177 whole entry, looked up): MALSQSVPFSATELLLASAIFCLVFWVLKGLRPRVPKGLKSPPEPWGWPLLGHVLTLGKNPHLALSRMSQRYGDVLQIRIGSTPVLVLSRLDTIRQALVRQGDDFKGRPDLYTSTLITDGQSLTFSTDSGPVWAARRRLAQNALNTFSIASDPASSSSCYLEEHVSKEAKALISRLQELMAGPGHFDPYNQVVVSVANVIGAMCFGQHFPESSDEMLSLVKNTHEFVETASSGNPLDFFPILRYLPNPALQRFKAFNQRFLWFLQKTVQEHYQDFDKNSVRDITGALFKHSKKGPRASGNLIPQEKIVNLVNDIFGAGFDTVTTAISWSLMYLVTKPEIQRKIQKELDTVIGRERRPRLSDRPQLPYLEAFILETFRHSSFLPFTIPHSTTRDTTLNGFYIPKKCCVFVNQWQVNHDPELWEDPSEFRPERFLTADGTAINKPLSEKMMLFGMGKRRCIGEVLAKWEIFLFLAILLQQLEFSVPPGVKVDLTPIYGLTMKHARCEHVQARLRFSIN
Chain of Ubiquitin carboxyl-terminal hydrolase 1 (Homo sapiens) (O94782 whole entry, looked up): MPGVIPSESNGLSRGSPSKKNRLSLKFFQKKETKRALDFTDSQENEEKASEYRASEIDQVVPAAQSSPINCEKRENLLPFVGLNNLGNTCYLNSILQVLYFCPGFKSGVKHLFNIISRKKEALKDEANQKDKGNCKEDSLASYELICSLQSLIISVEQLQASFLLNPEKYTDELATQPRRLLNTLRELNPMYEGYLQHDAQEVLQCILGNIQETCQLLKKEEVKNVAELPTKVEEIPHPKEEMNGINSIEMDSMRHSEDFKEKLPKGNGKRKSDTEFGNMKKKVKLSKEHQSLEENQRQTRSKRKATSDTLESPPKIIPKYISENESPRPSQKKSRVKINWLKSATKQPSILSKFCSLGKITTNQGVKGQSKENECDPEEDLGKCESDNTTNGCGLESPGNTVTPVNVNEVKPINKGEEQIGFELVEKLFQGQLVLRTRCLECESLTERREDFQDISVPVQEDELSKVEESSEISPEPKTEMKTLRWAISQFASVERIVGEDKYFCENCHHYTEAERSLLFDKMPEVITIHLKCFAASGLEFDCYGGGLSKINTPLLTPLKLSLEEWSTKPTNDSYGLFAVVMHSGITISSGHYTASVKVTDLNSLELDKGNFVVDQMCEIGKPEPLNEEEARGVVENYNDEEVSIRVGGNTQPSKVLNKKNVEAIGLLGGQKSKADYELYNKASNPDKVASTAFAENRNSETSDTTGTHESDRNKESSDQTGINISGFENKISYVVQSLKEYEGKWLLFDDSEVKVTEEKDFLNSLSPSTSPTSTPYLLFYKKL
Chain of Cytochrome P450 3A4 (Homo sapiens) (P08684 whole entry, looked up): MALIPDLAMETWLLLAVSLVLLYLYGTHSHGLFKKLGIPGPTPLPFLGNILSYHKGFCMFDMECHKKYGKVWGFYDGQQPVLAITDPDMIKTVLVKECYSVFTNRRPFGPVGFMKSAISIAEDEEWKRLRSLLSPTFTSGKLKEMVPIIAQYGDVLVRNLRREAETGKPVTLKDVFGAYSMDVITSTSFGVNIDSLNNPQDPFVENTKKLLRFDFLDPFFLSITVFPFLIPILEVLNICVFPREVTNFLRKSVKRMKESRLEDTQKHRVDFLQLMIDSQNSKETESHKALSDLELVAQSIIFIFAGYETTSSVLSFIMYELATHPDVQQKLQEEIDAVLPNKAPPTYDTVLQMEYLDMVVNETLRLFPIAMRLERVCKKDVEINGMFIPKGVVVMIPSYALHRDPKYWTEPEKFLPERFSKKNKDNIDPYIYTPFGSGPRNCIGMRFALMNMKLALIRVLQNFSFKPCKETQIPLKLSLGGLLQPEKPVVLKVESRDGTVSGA

On to `COc1ccccc1CNc1cc(-c2c(C)noc2C)ncn1`, for which the Potency in test [1] is > 11.4 µM (inactive); in [3], 5.01 µM (active); in [6], > 46 µM (inactive); in test [7], > 46 µM (inactive); in [11], 17.8 µM (active). For the same compound, the activity change, negative = inhibition in test [2] was 14.8% (inactive); in [4], -3.28% (inactive); in [10], 10.8% (inactive). Besides, the activity, negative = inhibition in test [5] is -4.72% (inactive). The outcome in test [8] was inactive. For the same compound, the Potency result in [9] and in [12] was “inactive” each time. The figures for the max response in [10] (setting [16]) and in test [10] (setting [17]) were 30% and 41.7%, respectively.

`O=c1c(-c2cc(F)cc(F)c2)nc2cnc(N3CCOCC3)nc2n1C[C@H]1CCCO1`: the Potency in [1] is > 11.4 µM (inactive); in test [3], 2.51 µM (active); in test [6], > 9.22 µM (inactive); in test [7], > 46 µM (inactive). Further, the activity change, negative = inhibition in test [2] is 10.4% (inactive); in [4] it was -16% (inactive); in [10], 5.53% (inactive). The activity, negative = inhibition in [5] was 0.32% (inactive). Besides, the outcome in [8] was inactive. In addition, the Potency result in test [9], in [13], in [11], in [14] and in [12] was “inactive” throughout. Further, the results for the max response in test [10] (setting [16]) and in test [10] (setting [17]) were 8.91% and 13.4%, respectively.

Turning to `Cn1cccc1C(=O)N1CCC[C@@]2(CCN(Cc3ccc(C#N)cc3)C2)C1`, the Potency in [1] was > 11.4 µM (inactive); in test [7], > 46 µM (inactive). The values for the activity change, negative = inhibition in test [2], in test [4] and in [10] were -2.05% (inactive), -13.8% (inactive) and 4.84% (inactive), respectively. In addition, the activity, negative = inhibition in test [5] was -3.28% (inactive). In addition, the result in test [8] was inactive. Moreover, the Potency entry in test [9] and in test [15] was “inactive” throughout. Also, the max response in [10] (setting [16]) stood at 7.42%; in test [10] (setting [17]) it was 16.5%.
